# Measured values published in ChEMBL document CHEMBL3988442, “University of Dundee, Small-Polar-MMV Screening Library” (2021).
# About 13,000 (27%) of roughly 48,000 compounds showed an effect of 50% or more. The list shows a part of the results.
# Tested on: Wolbachia pipientis
# Assay: Anti-Wolbachia Cell-Based Screen
# Type: functional
# Set-up: scale not given: in the data most compounds retested in dose-response had high values
# Settings: 5 µM
row,Compound,Percent Effect [%]
1,CN(Cc1cnn(C)c1)c1nccc(-c2cc(C(=O)O)ccn2)n1,109.1
2,CO[C@H]1CCN(S(=O)(=O)c2cn(C)cn2)[C@H]1Cc1cccnc1.O=C(O)C(F)(F)F.O=C(O)C(F)(F)F,-4.938
3,COCCN1CCC2(CC1)CC(NCc1ccc(C)s1)c1ccccc12.O=C(O)C(F)(F)F.O=C(O)C(F)(F)F (stereo unspecified),109.1
4,CC(C)n1ccnc1CN1CCCN(C(=O)c2cc(Cl)c[nH]2)CC1,1.928
5,CC(=O)N1Cc2nc(C(=O)NCCc3cccnc3)oc2C1,-18.72
6,COc1ccc(-n2ccc(C(=O)NCCN3CCCCCC3)n2)cc1,92.28
7,Cc1cnc(N2CCCn3c(nnc3Cn3cccn3)C2)nc1,-6.744
8,CC(=O)N(CCc1ccccc1)CC(=O)Nc1ccccc1C#N,-7.598
9,Cc1nc(CN2Cc3cn(C)nc3C(COCC3CC3)C2)cs1 (stereo unspecified),-15.47
10,N#Cc1ccc(CN2CCN(C(=O)CCn3cncn3)CC2)cc1,-1.452
11,N#Cc1cccc(C(=O)N2CCc3ncc(Cn4cccn4)n3CC2)c1,-16.45
12,Cc1nc(N(C)C)nc(NCCc2cnccn2)c1C,98.55
13,COCCN1C(=O)CO[C@H]2CN(Cc3ccccc3OC)C[C@H]21,-3.474
14,Cc1cc(C(C)NC(=O)Cn2nc(C)c3ccccc3c2=O)c(C)o1 (stereo unspecified),-1.65
15,Cc1ccc(CN(C)c2nccc(-c3cn(C)nc3C)n2)o1,-5.707
16,Clc1ccccc1-c1nc(CNC2CCc3ncnn3C2)cs1 (stereo unspecified),-2.283
17,CC(C)CN1CCCC1c1ccc(C(=O)Nc2cccnc2)s1 (stereo unspecified),20.92
18,CNC(=O)c1ccc(CN(C)c2ccc(C(F)(F)F)cn2)cc1,22.77
19,Fc1ccc(CN2CCC3(CC2)CN(c2ccccn2)CCO3)cc1.O=C(O)C(F)(F)F.O=C(O)C(F)(F)F,-6.002
20,CCCc1cc(N2CCCC2Cn2cc(C)cn2)n2ncnc2n1 (stereo unspecified),-1.643
21,CN(C)[C@H]1C[C@@H](Cc2cc(CO)on2)C1(C)C,2.334
22,Cn1cc(Br)cc(NC(=O)Cc2cccs2)c1=O,-8.828
23,CC(C)Oc1cccc(CN2CCC(C(C)N3CCOCC3)CC2)c1 (stereo unspecified),8.799
24,Cc1cccc(S(=O)(=O)N2Cc3c(CN(C)C)nn(C)c3C2)c1,-7.774
25,CCN(c1ccc(C(=O)N2CCCC2c2cnn(C)c2)cn1)C(C)C (stereo unspecified),103.8
26,CO[C@H]1C(=O)N(C)C2(CCNCC2)[C@@H]1C(=O)Nc1ccccc1,91.16

row,Compound,Percent Effect [%]
1,CN(C)c1ccc(NC(=O)c2cccc(N(C)C)c2)nc1,-10.74
2,Oc1cccc(-c2cc(CC3(N(CC4CC4)CC4CC4)COC3)no2)c1,2.791
3,COc1ccc(S(=O)(=O)NC(=O)c2c(C)noc2C(C)C)cc1C,-2.008
4,CC1COCCN1Cc1nc(-c2ccsc2)no1 (stereo unspecified),130
5,CN(CCCc1ccccc1)C(=O)c1cn2c(n1)CNCC2,13.8
6,O=C1CCC(C(=O)NCCOc2ccccc2-c2ccccc2)CN1 (stereo unspecified),30.95
7,COC(=O)c1ccc(N2CCN(CCC(=O)NC(N)=O)C(C)C2)cc1 (stereo unspecified),4.115
8,CC(N1CCN(C(=O)NCc2cccc(C#N)c2)CC1)C(F)(F)F (stereo unspecified),-0.6976
9,Cc1cnn(C2CCCN(C(=O)c3sccc3C#N)C2)c1 (stereo unspecified),1.519
10,Cc1ccc(C)c2c(O)cc(CNCC(N)=O)nc12,-7.963
11,Cc1cnn(CCNCCCOc2ccc(C#N)cc2)c1,4.876
12,c1ncn(CC2CCCCN2Cc2noc(C3CC3)n2)n1 (stereo unspecified),-14.69
13,COc1cc(C#N)ccc1OCCN1CCC(n2ccnc2)CC1,7.917
14,C[C@@H]1CN(Cc2ccncc2)C[C@]1(C)O,97.25
15,CNc1nc(C2CCCN2)nc2c1CCN(S(=O)(=O)C1CCCCC1)C2.Cl (stereo unspecified),89.64
16,Cc1ccc(CNC2(Cc3cc(-c4ccc(F)cc4)on3)COC2)o1,-24.42
17,Cc1cc(NC(=O)c2nc(N3CCCC3)ncc2Cl)ccc1Br,7.259
18,CN1CC2(CCCN(c3cnccn3)C2)OC1=O (stereo unspecified),1.527
19,Cc1nc2c(c(C)c1CC(=O)NCc1ccco1)c(=O)[nH]n2C,144
20,CC(C)COc1cncc(NCC(O)c2ccco2)n1 (stereo unspecified),9.809
21,Cn1cc(CNCC2Cn3nnc(-c4ccccc4)c3CO2)cn1 (stereo unspecified),-12.32
22,O=C(NC1CCCC1)c1nc2c(o1)CN(C(=O)CO)C2,-3.342
23,CC(=O)N1CCC2(C1)c1ccccc1S(=O)(=O)N2CCC(C)C (stereo unspecified),83.1
24,Cc1nn(C)c2ncnc(N3CCCC(OCc4ccccn4)C3)c12 (stereo unspecified),-6.916
25,COc1ccc(CN2CCOC3(CCCN(c4nnc(C)o4)C3)C2)cc1.O=C(O)C(F)(F)F (stereo unspecified),-9.107
